Measurements taken from PubChem BioAssay (NCI).
About 83,000 compounds went through this panel and 20% of them were active in at least one assay; those are over-represented in the sample as a whole.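 Percent growth is the endpoint: 0 to 100 indicates growth inhibition (40 means 60% inhibition), 0 means no net growth, and negative values indicate cell death.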 Unmarked numbers belong to inactive results. The source made the active and inactive calls. Rule for the calls: active = growth percent below 10; inactive = the rest.

Legend:
Experiment in all cases: NCI-60 one-dose screen, 48 h (100 = growth as untreated, 0 = no growth, -100 = all killed)
Settings in all cases: 10 µM unless noted
SR leukemia = tested on: SR leukemia
RPMI-8226 leukemia = tested on: RPMI-8226 leukemia
OVCAR-8 ovarian = tested on: OVCAR-8 ovarian
OVCAR-5 ovarian = tested on: OVCAR-5 ovarian
OVCAR-4 ovarian = tested on: OVCAR-4 ovarian
SK-OV-3 ovarian = tested on: SK-OV-3 ovarian
IGROV1 ovarian = tested on: IGROV1 ovarian
HS 578T breast = tested on: HS 578T breast
NCI/ADR-RES ovarian = tested on: NCI/ADR-RES ovarian

Brc1cccc(-c2cc(-c3ccc4c(c3)OC=CO4)[nH]n2)c1
growth (SR leukemia): 27.6%
growth (RPMI-8226 leukemia): 22.5%
growth (OVCAR-8 ovarian): 42.3%
growth (OVCAR-5 ovarian): 71.5%
growth (OVCAR-4 ovarian): 82.1%
growth (SK-OV-3 ovarian): 67.9%
growth (IGROV1 ovarian): 41.3%
growth (HS 578T breast): 58.8%
growth (NCI/ADR-RES ovarian): 15.3%

N#Cc1c(-c2ccc(Br)cc2)cc(-c2c[nH]c3ccccc23)nc1N
growth (SR leukemia): 25.4%
growth (RPMI-8226 leukemia): 34.4%
growth (OVCAR-8 ovarian): 66.4%
growth (OVCAR-5 ovarian): 63.9%
growth (OVCAR-4 ovarian): 74.7%
growth (SK-OV-3 ovarian): 52.6%
growth (IGROV1 ovarian): 34.4%
growth (HS 578T breast): 58.6%
growth (NCI/ADR-RES ovarian): 24.9%

CCNC(=O)Oc1ccc(/C(=C(/C)c2ccc(OC)cc2)c2ccc(OCCN3CCCCCC3)cc2)cc1
growth (SR leukemia): -20.7% (active)
growth (RPMI-8226 leukemia): 12.1%
growth (OVCAR-8 ovarian): 68.4%
growth (OVCAR-5 ovarian): 72.7%
growth (OVCAR-4 ovarian): 62.7%
growth (SK-OV-3 ovarian): 79%
growth (IGROV1 ovarian): 65.4%
growth (HS 578T breast): 16.2%
growth (NCI/ADR-RES ovarian): 59.4%

Cn1cc(-c2nn3cc(-c4ccncc4)nc3s2)c2cc(Br)ccc21
growth (SR leukemia): 8.33% (active)
growth (RPMI-8226 leukemia): 15.2%
growth (OVCAR-8 ovarian): 28.8%
growth (OVCAR-5 ovarian): 73.8%
growth (OVCAR-4 ovarian): 75.7%
growth (SK-OV-3 ovarian): 87.6%
growth (IGROV1 ovarian): 33.4%
growth (HS 578T breast): 54.3%
growth (NCI/ADR-RES ovarian): 42.8%

CCCCOc1ccc(S(=O)(=O)N2CCN(c3nc(C)cc(N4CCOCC4)n3)CC2)cc1
growth (SR leukemia): 42.4%
growth (RPMI-8226 leukemia): 3.95% (active)
growth (OVCAR-8 ovarian): 45%
growth (OVCAR-5 ovarian): 50.4%
growth (OVCAR-4 ovarian): 49%
growth (SK-OV-3 ovarian): -11.6% (active)
growth (IGROV1 ovarian): 7.73% (active)
growth (HS 578T breast): 63.6%
growth (NCI/ADR-RES ovarian): 25.4%

C=C(C)[C@@H]1CC[C@]2(COP(=O)(OCC)OCC)CC[C@]3(C)[C@H](CC[C@@H]4[C@@]5(C)CC[C@H](OP(=O)(OCC)OCC)C(C)(C)[C@@H]5CC[C@]43C)[C@@H]12
growth (SR leukemia): 30.2%
growth (RPMI-8226 leukemia): -18.1% (active)
growth (OVCAR-8 ovarian): 40.5%
growth (OVCAR-5 ovarian): 84.3%
growth (OVCAR-4 ovarian): 65.5%
growth (SK-OV-3 ovarian): 77.2%
growth (IGROV1 ovarian): 74.5%
growth (HS 578T breast): 74.7%
growth (NCI/ADR-RES ovarian): 31.8%

CCOP(=O)(OCC)OC[C@]12CCC(C)(C)C[C@H]1C1=CC[C@@H]3[C@@]4(C)CC[C@H](OP(=O)(OCC)OCC)C(C)(C)[C@@H]4CC[C@@]3(C)[C@]1(C)CC2
growth (SR leukemia): 35%
growth (RPMI-8226 leukemia): 5.23% (active)
growth (OVCAR-8 ovarian): 60.4%
growth (OVCAR-5 ovarian): 75.2%
growth (OVCAR-4 ovarian): 65.9%
growth (SK-OV-3 ovarian): 73.2%
growth (IGROV1 ovarian): 68.1%
growth (HS 578T breast): 83.2%
growth (NCI/ADR-RES ovarian): 65.8%

COc1ccc(N2CCN(C3=C(Cl)C(=O)c4ncccc4C3=O)CC2)cc1
growth (SR leukemia): 0.311% (active)
growth (RPMI-8226 leukemia): 23.2%
growth (OVCAR-8 ovarian): 74.8%
growth (OVCAR-5 ovarian): 112%
growth (OVCAR-4 ovarian): 48.2%
growth (SK-OV-3 ovarian): 81%
growth (IGROV1 ovarian): 80.7%
growth (HS 578T breast): 70.2%
growth (NCI/ADR-RES ovarian): 86.6%

CN1CCN(c2ccc(Nc3nc(NCCNS(=O)(=O)c4ccccc4)c4sccc4n3)cc2)CC1
growth (SR leukemia): 117%
growth (RPMI-8226 leukemia): 102%
growth (OVCAR-8 ovarian): 106%
growth (OVCAR-5 ovarian): 102%
growth (OVCAR-4 ovarian): 92.5%
growth (SK-OV-3 ovarian): 107%
growth (IGROV1 ovarian): 95.9%
growth (HS 578T breast): 88.1%
growth (NCI/ADR-RES ovarian): 101%

CC[C@H](CC[C@@H](C)[C@H]1CC[C@H]2[C@@H]3CC(=O)C4=CC(=O)/C(=C/c5ccc([N+](=O)[O-])cc5)C[C@]4(C)[C@H]3CC[C@]12C)C(C)C
growth (SR leukemia): 84.3%
growth (RPMI-8226 leukemia): 83.5%
growth (OVCAR-8 ovarian): 100%
growth (OVCAR-5 ovarian): 105%
growth (OVCAR-4 ovarian): 108%
growth (SK-OV-3 ovarian): 124%
growth (IGROV1 ovarian): 111%
growth (HS 578T breast): 119%
growth (NCI/ADR-RES ovarian): 106%

O=C1[C@@H]2Cc3c([nH]c4ccccc34)[C@@H](c3ccc(Cl)cc3)N2C(=O)CN1C1CCN(Cc2ccccc2)CC1
growth (SR leukemia): -25.3% (active)
growth (RPMI-8226 leukemia): 18.9%
growth (OVCAR-8 ovarian): 43.9%
growth (OVCAR-5 ovarian): 90.1%
growth (OVCAR-4 ovarian): 49.1%
growth (SK-OV-3 ovarian): 80.5%
growth (IGROV1 ovarian): 29%
growth (HS 578T breast): 65.9%
growth (NCI/ADR-RES ovarian): 51.2%

Brc1cc(-c2cc(-c3ccc4c(c3)OCCO4)[nH]n2)cs1
growth (SR leukemia): 14.2%
growth (RPMI-8226 leukemia): 29.9%
growth (OVCAR-8 ovarian): 51.8%
growth (OVCAR-5 ovarian): 75.8%
growth (OVCAR-4 ovarian): 83.5%
growth (SK-OV-3 ovarian): 62.5%
growth (IGROV1 ovarian): 50.8%
growth (HS 578T breast): 61.1%
growth (NCI/ADR-RES ovarian): 17.4%

CN(C)CCNc1ccc2ncc(C#Cc3cncc(C(=O)Nc4ccc(CN5CCN(C)CC5)c(C(F)(F)F)c4)c3)n2n1
growth (SR leukemia): 0.232% (active)
growth (RPMI-8226 leukemia): -11.2% (active)
growth (OVCAR-8 ovarian): 1.03% (active)
growth (OVCAR-5 ovarian): 11.4%
growth (OVCAR-4 ovarian): -10.1% (active)
growth (SK-OV-3 ovarian): 45.1%
growth (IGROV1 ovarian): 0.103% (active)
growth (HS 578T breast): -16.1% (active)
growth (NCI/ADR-RES ovarian): 76%

CN1CCN(Cc2ccc(NC(=O)c3cncc(C#Cc4cnc5ccc(N)nn45)c3)cc2C(F)(F)F)CC1
growth (SR leukemia): 5.19% (active)
growth (RPMI-8226 leukemia): 24.7%
growth (OVCAR-8 ovarian): 16.5%
growth (OVCAR-5 ovarian): 32%
growth (OVCAR-4 ovarian): 46.1%
growth (SK-OV-3 ovarian): 45.3%
growth (IGROV1 ovarian): -4.68% (active)
growth (HS 578T breast): 20.6%
growth (NCI/ADR-RES ovarian): 89.8%
